Experimental data from PubChem BioAssay (NCATS).
Values joined by “and” are separate entries in the source; they are usually repeats but may differ in a detail not shown here. Identical values can stand only once. Inconclusive results are not listed. Active and inactive are the calls of the source. Unless noted, the call rests on the fitted dose curve; in most records, active means well fitted curve in the direction sought with a large enough effect; inconclusive means small, poorly fitted or top-dose-only effect, or another doubt; inactive means no such curve, though single readings can be large; an effect the other way counts as inactive or inconclusive.

Experiments:
[1] = target: Calcium and integrin-binding protein 1 (Homo sapiens) (UniProt Q99828); assay: Primary qHTS for Identification of Calcium Integrin Binding Protein 1 (CIB1) Competitor (AID 1508620); conditions: CIB1-GST / FITC-alphaIIb peptide fluorescence polarization; series mostly up to 114 µM;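 further: GST tagged CIB1 binding a fluorescein labelled alphaIIb integrin peptide tracer; top concentration of the series differs between compounds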
How it was run: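 Fluorescence polarization competition: GST-tagged CIB1 (1 uM final) preincubated with compound 15 min at room temperature, then FITC-labelled alphaIIb peptide (100 nM final) added. After 15 min at room temperature, polarization read at Ex 480/Em 540.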

[2] = target: Cytochrome P450 2D6 (Homo sapiens) (UniProt P10635); assay: Cytochrome P450 family 2 subfamily D member 6 (CYP2D6) small molecule antagonists: luciferase biochemical (cell-free) qHTS assay (AID 1645840; active means well fitted curve in the direction sought with a large enough effect in the repeat runs; an effect the other way counts as inactive or inconclusive; further: nearly all actives have a fitted effect of over 55% in size; further: potency means the concentration at half of the fitted maximal effect); conditions: P450-Glo CYP2D6 enzyme, luciferin luminescence, 1 h; series mostly up to 57.4 µM
How it was run: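 P450-Glo luminescent screen: recombinant CYP2D6 enzyme–proluciferin substrate mix preincubated with compound 10 min at room temperature, then NADPH regeneration added for 1 h at room temperature. Detection reagent added for 20 min; luciferin light read as relative luminescence units.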

[3] = target: Cytochrome P450 2C9 (Homo sapiens) (UniProt P11712); assay: Cytochrome P450 family 2 subfamily C member 9 (CYP2C9) small molecule antagonists: luciferase biochemical (cell-free) qHTS assay (AID 1645842; active means well fitted curve in the direction sought with a large enough effect in the repeat runs; an effect the other way counts as inactive or inconclusive; further: nearly all actives have a fitted effect of over 55% in size; further: potency means the concentration at half of the fitted maximal effect); conditions: P450-Glo CYP2C9 enzyme assay, luciferin luminescence; series mostly up to 57.4 µM
How it was run: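 Luminescence, after 20 min with luciferin detection reagent, reflected CYP2C9 turnover during a 1 h NADPH-driven reaction at 37C. Enzyme-substrate mix contained 0.4% bovine serum albumin and was preincubated with compound 10 min at room temperature.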

[4] = Primary qHTS for inhibitors of nuclear receptor binding SET domain protein 2 (NSD2) in an isogenic RCH-ACV NSD2 p.E1099K mutant (9B) (AID 1645876); conditions: RCH-ACV NSD2 E1099K (9B) viability, CellTiter-Glo, 72 h; series mostly up to 44.9 µM; further: nearly all actives have a fitted effect of over 70% in size; further: potency means the concentration at half of the fitted maximal effect
[5] = Primary qHTS for inhibitors of nuclear receptor binding SET domain protein 2 (NSD2) in an RCH-ACV wild type WT cells (2C) (AID 1645877); conditions: RCH-ACV (leukaemia line) NSD2 WT (2C) viability, CellTiter-Glo, 72 h; series mostly up to 44.9 µM; further: nearly all actives have a fitted effect of over 70% in size; further: potency means the concentration at half of the fitted maximal effect

Cytochrome P450 2C9 (Homo sapiens), sequence (P11712 whole entry, looked up): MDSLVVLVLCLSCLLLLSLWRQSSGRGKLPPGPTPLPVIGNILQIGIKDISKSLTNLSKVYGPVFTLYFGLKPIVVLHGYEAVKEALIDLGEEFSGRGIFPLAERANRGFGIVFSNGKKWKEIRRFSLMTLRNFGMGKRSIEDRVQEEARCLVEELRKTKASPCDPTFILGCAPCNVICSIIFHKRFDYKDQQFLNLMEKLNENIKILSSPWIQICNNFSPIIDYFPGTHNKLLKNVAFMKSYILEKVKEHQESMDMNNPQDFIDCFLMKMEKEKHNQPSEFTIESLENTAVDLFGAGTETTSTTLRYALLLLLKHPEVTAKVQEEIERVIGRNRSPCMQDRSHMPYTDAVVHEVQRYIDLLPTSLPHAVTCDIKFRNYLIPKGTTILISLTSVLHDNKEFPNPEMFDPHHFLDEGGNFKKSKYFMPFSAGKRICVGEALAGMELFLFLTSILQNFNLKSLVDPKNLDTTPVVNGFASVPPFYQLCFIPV
Calcium and integrin-binding protein 1 (Homo sapiens), sequence (Q99828 whole entry, looked up): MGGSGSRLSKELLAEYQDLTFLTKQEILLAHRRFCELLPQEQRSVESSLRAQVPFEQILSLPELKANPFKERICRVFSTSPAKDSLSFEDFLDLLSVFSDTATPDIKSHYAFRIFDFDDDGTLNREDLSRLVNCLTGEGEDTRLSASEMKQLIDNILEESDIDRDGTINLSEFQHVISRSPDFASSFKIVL
Cytochrome P450 2D6 (Homo sapiens), sequence (P10635 whole entry, looked up): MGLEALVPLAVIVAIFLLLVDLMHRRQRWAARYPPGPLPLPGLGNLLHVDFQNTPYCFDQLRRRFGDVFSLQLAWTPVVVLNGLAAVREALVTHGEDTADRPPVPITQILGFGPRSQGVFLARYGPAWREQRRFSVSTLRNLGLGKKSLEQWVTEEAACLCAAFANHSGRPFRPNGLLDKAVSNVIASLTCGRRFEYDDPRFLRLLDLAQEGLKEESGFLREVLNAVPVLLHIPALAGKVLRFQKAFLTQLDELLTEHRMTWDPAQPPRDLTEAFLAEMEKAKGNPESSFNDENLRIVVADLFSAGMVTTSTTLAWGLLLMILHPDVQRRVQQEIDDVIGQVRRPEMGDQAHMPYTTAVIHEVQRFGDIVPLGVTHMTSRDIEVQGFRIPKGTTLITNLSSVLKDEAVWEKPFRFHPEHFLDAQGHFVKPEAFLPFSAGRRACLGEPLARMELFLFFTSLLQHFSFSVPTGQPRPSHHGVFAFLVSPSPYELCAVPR

Structure (SMILES) | Potency [1] | Potency [2] | Potency [3] | Potency [4] | Potency [5]
COc1cc(OC)c2c(=O)[nH]c(-c3cc(C)c(OCCO)c(C)c3)nc2c1 | inactive | inactive | 12 µM (active) and 10.7 µM (active) | 12.9 µM (active) and 14.8 µM (active) | 10.3 µM (active) and 11.8 µM (active)
Cc1[nH]c(/C=C2\C(=O)Nc3ccc(F)cc32)c(C)c1C(=O)NCCN1CCCC1 | inactive | inactive | inactive | 16.3 µM (active) and 7.23 µM (active) | 11.5 µM (active) and 7.23 µM (active)
CCCC(CCC)C(=O)Nc1ccn([C@@H]2O[C@H](CO)[C@@H](O)C2(F)F)c(=O)n1 | inactive | inactive | 8.49 µM (active) | 1.48 µM (active) | 0.934 µM (active)
COC1CCN(C(=O)c2cc(Cc3n[nH]c(=O)c4ccccc34)ccc2F)CC1 | inactive | inactive | 23.9 µM (active) | 13.2 µM (active) | 8.33 µM (active)
COc1cc2nc(C3CC3)nc(N3CCN(c4ccccc4OC)CC3)c2cc1OC | inactive | 21.3 µM (active) | 13.5 µM (active) | 16.3 µM (active) | 12.9 µM (active)
C=CC(=O)Nc1cccc(Nc2nc(Nc3ccc(NC4CN(CCF)C4)cc3OC)ncc2C(F)(F)F)c1 | inactive | 13.5 µM (active) | 0.268 µM (active) | 4.59 µM (active) and 5.9 µM (active) | 4.09 µM (active) and 6.61 µM (active)
Cc1ccc(NC(=O)C(C)C)cc1C1CCN(Cc2ccc(Oc3ccc(F)c(F)c3)cc2)CC1 | inactive | 5.35 µM (active) | 9.52 µM (active) | 12.9 µM (active) | 9.16 µM (active)
CC(C)(C)c1ccc(C(=O)Nc2cn3cc(-n4ccnc4)ccc3n2)cc1 | inactive | inactive | 7.56 µM (active) | inactive | inactive
O=C(NCCCCN1CCN(c2cccc(Cl)c2Cl)CC1)c1cc2ccccc2s1 | inactive | 0.301 µM (active) | 3.79 µM (active) | 20.5 µM (active) | 23 µM (active)
Cc1ccc(F)cc1S(=O)(=O)N[C@@H]1CCN(Cc2ccc(OC(C)C)cc2)C1 | inactive | 0.0169 µM (active) | 6.01 µM (active) | 16.3 µM (active) | 18.3 µM (active)
N#Cc1ccc(COC[C@H]2O[C@@H](n3c(NCc4ccc(Cl)c(Cl)c4)nc4c(N)ncnc43)[C@H](O)[C@@H]2O)cc1 | inactive | 10.7 µM (active) | 10.7 µM (active) | 14.8 µM (active) | 9.34 µM (active)
NCC1CCN(c2nccc(-c3ccc4ccccc4c3)n2)CC1 | inactive | 9.52 µM (active) | 0.849 µM (active) | 1.86 µM (active) | 1.18 µM (active)
CCOC(=O)N1c2ccc(C(F)(F)F)cc2C(N(Cc2cc(C(F)(F)F)cc(C(F)(F)F)c2)C(=O)OC)CC1CC (stereo not given) | inactive | inactive | inactive | inactive | inactive
C#CCOc1ccc2c(c1)c(-c1ccc(C(C)C)cc1)nc(=O)n2C(C)C | inactive | 23.9 µM (active) | 2.68 µM (active) | 8.17 µM (active) | 11.5 µM (active)
NC(=O)N1CCC(CC(=O)N2CCC(C3c4ncc(Br)cc4CCc4cc(Cl)cc(Br)c43)CC2)CC1 (stereo not given) | inactive | 16.9 µM (active) | 12 µM (active) | 7.28 µM (active) | 6.49 µM (active)
C[C@@H](N[C@H]1CCCC[C@@H]1NC(=O)c1ccc(Cl)cc1)c1cccc2ccccc12 | inactive | 0.756 µM (active) | 12 µM (active) | 14.5 µM (active) | 9.16 µM (active)
Cc1c(C(=O)Nc2ccc(N3CCC(N4CCOCC4)CC3)c(C#N)c2)cnn1-c1ccc(Cl)cc1 | inactive | 12 µM (active) | 2.13 µM (active) | 0.23 µM (active) | 0.23 µM (active)
Cc1cc(N2CCN(C(=O)Oc3ccc(-c4ccccc4)cn3)CC2)c2ccccc2n1 | inactive | 15.1 µM (active) | 26.8 µM (active) | 12.9 µM (active) | 12.9 µM (active)
Cc1cc(C(=O)Nc2cc(Nc3ccc4c(/C=C/c5ccccn5)n[nH]c4c3)ccc2F)n(C)n1 | inactive | 7.56 µM (active) | 4.25 µM (active) | 7.28 µM (active) and 7.42 µM (active) | 9.16 µM (active) and 7.42 µM (active)
COc1cc(/C=N\NC(=O)c2ccc3c(c2)OCO3)ccc1OCc1ccccc1 | inactive | 2.39 µM (active) | 2.39 µM (active) | inactive | inactive

Structure (SMILES) | Potency [1] | Potency [2] | Potency [3] | Potency [4] | Potency [5]
O=C(NCCN1CCOCC1)c1cc2c(Oc3ccc(NC(=O)C4(C(=O)Nc5ccc(F)cc5)CC4)cc3)ccnc2[nH]1 | inactive | 19 µM (active) | 12 µM (active) | 23 µM (active) | 12.9 µM (active)
COCCCNC(=O)c1ccc(Cn2c(=O)c3ccccc3n(Cc3ccc(C(C)C)cc3)c2=O)cc1 | inactive | inactive | 1.51 µM (active) | inactive | inactive
Cc1cc(F)ccc1[C@H]1C[C@@H](N2CCN3C(=O)CC[C@H]3C2)CCN1C(=O)N(C)[C@H](C)c1cc(C(F)(F)F)cc(C(F)(F)F)c1 | inactive | 13.5 µM (active) | 10.7 µM (active) | 23 µM (active) | 14.5 µM (active)
COc1ccc(NC(=O)c2ccc(-c3ccc(-c4nnc(C)o4)cc3C)cc2)cc1N1CCN(C)CC1 | inactive | 30.1 µM (active) | 19 µM (active) | 20.5 µM (active) | 10.3 µM (active)
COc1ccc(C(=O)Nc2c(Cl)cncc2Cl)cc1OC1CCCC1 | inactive | inactive | 6.74 µM (active) | inactive | inactive
CN(C)CCN(Cc1ccc(-c2ccc(CNCCc3ccccc3)cc2)cc1)C(=O)CCC1CCCC1 | inactive | 0.601 µM (active) | 19 µM (active) | 2.58 µM (active) | 2.3 µM (active)
COc1cc2c(cc1OC(C)C)[C@H](c1ccc(Cl)cc1)N(c1ccc(N(C)CC3CCC(N4CCN(C)C(=O)C4)CC3)cc1)C(=O)C2 (stereo not given in full) | inactive | 21.3 µM (active) | 6.74 µM (active) | 1.83 µM (active) and 2.09 µM (active) | 817 nM (active) and 1.18 µM (active)
COC(=O)c1ccc(N2CCN(C)CC2)c(NC(=O)c2cccc(OC)c2)c1 | inactive | 6.01 µM (active) | inactive | inactive | inactive
CCOc1nc(NC(=O)Cc2cc(OC)ccc2OC)cc(N)c1C#N | inactive | inactive | 0.301 µM (active) | inactive | inactive
Cc1onc(-c2ccccc2)c1C(=O)N1CCN(c2ccc([N+](=O)[O-])cc2Cl)CC1 | inactive | 5.35 µM (active) | 9.52 µM (active) | inactive | inactive
COc1ccccc1N1CCN(c2ncnc3n[nH]c(Br)c23)CC1 | inactive | inactive | 7.56 µM (active) | 23 µM (active) | 16.3 µM (active)
C=CC(=O)Nc1cc(-n2c(=O)ccc3cnc4ccc(-c5ccc(NS(C)(=O)=O)cc5)cc4c32)ccc1C | inactive | inactive | 1.51 µM (active) | 3.26 µM (active) | 3.66 µM (active)
CN1CCC(NC(=O)c2cc(-c3c(O)cc(O)cc3Oc3ccc([N+](=O)[O-])cc3)on2)CC1 | inactive | inactive | 12 µM (active) | 0.23 µM (active) | 0.23 µM (active)
CNc1cc2[nH]c(=O)n(-c3ccc(NC(=O)NS(=O)(=O)c4ccc(Cl)s4)cc3)c(=O)c2cc1F | inactive | inactive | inactive | inactive | inactive
CNC(=O)[C@@H](c1ccccc1)N1CCc2cc(OC)c(OC)cc2[C@@H]1CCc1ccc(C(F)(F)F)cc1 | inactive | 4.77 µM (active) | 6.74 µM (active) | 23 µM (active) | 16.3 µM (active)
CCNC(=O)c1noc(-c2cc(Cl)c(O)cc2O)c1-c1ccc(OC)cc1 | inactive | 26.8 µM (active) | 3.38 µM (active) | 0.129 µM (active) | 0.115 µM (active)
Cc1cc2sc(NC(=O)Cc3ccccc3)nc2cc1Cl | inactive | inactive | inactive | inactive | inactive
COc1cc(N2CCC(N)CC2)ccc1Nc1ncc(Cl)c(-c2c[nH]c3ccccc23)n1 | inactive | 21.3 µM (active) | 3.01 µM (active) | 1.45 µM (active) and 1.66 µM (active) | 1.63 µM (active) and 2.35 µM (active)
Clc1ccc(Cn2c(Cc3ccccc3)nc3ccccc32)cc1 | inactive | 10.7 µM (active) | 9.52 µM (active) | 11.5 µM (active) | 18.3 µM (active)
